From the supplement of paper PMC11732987, “Enantioselective OTUD7B fragment discovery through chemoproteomics screening and high-throughput optimisation” (Communications Chemistry, 2025)

Tests used:
Assay in all cases: log2 ratio of Biotin-Ahx-Ub-VS probe labelling (fragment/DMSO); higher = less target engagement (more negative = stronger competition), active = hit call of the paper (q ≤ 0.05, log2 ratio ≤ -1)
Conditions in all cases: compound concentration: 200 uM; treatment time: 3 h
USP19 = target: T1, USP19 (UniProt O94966)
T1 sequence (whole entry): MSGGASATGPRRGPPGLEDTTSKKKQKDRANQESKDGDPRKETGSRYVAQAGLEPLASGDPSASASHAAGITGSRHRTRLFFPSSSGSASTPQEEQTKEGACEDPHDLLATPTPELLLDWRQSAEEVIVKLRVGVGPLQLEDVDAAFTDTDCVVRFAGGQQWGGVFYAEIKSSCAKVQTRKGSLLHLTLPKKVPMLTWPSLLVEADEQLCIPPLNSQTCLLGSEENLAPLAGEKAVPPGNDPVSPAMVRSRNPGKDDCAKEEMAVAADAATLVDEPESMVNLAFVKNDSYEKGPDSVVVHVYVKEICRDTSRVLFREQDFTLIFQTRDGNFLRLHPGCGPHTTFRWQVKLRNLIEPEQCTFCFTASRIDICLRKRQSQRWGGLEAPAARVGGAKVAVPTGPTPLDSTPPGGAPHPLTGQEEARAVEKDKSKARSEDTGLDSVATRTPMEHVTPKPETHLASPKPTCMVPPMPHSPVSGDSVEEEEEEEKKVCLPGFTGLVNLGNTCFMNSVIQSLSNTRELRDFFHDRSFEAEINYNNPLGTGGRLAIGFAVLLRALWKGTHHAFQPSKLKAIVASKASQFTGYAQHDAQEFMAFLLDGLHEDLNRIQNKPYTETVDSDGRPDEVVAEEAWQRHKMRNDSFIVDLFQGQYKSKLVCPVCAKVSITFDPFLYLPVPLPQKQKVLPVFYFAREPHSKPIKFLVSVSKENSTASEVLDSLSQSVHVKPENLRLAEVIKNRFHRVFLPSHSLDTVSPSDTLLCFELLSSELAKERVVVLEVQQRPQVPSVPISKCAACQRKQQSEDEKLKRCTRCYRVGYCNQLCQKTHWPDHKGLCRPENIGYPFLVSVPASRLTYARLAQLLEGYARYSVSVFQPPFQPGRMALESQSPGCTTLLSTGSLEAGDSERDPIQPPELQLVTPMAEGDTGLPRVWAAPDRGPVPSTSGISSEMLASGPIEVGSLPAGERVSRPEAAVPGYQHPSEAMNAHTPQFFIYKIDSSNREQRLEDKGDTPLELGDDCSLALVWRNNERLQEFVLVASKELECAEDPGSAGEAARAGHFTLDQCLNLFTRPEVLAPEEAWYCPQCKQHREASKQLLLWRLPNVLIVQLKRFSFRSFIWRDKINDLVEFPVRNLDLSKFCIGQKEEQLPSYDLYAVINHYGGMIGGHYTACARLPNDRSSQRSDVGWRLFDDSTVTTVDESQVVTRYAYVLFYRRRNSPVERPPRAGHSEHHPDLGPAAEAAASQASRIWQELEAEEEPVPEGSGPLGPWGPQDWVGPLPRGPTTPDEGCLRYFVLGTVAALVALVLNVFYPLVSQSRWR
Method in brief: (§1)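 Labelling with Biotin-Ahx-Ub-VS (0.5 µM final, 1 h) followed a 3 h triplicate treatment of HEK293T lysate (495 µg per sample, Tris/CHAPS/IGEPAL buffer with protease inhibitors) with fragment at 200 µM or vehicle. Labelled DUBs were NeutrAvidin-enriched, digested with LysC and trypsin, and run by diaPASEF LC-MS/MS. The values, average log2 fragment/vehicle ratios by unpaired t-test, come from global-median-normalised Spectronaut label-free quantities. Proteins with ≥2 unique peptides were used.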

USP22 = target: T2, USP22 (UniProt Q9UPT9)
T2 sequence (whole entry): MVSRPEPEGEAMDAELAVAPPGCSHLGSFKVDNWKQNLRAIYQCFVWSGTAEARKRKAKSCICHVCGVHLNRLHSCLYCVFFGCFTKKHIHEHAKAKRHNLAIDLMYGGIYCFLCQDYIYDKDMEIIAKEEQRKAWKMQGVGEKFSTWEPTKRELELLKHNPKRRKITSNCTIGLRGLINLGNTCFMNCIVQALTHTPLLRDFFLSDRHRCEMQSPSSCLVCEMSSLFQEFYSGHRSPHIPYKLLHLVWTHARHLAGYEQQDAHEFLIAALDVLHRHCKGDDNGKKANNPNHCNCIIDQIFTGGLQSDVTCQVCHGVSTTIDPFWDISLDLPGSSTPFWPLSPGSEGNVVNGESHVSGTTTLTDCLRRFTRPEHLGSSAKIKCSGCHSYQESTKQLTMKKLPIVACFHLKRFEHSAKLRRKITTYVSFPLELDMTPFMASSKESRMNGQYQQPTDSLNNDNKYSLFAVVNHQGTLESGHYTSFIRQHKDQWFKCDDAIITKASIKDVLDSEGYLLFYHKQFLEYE
Method in brief: as §1

USP24 = USP24 (UniProt Q9UPU5)
Sequence of USP24 (Q9UPU5 whole entry): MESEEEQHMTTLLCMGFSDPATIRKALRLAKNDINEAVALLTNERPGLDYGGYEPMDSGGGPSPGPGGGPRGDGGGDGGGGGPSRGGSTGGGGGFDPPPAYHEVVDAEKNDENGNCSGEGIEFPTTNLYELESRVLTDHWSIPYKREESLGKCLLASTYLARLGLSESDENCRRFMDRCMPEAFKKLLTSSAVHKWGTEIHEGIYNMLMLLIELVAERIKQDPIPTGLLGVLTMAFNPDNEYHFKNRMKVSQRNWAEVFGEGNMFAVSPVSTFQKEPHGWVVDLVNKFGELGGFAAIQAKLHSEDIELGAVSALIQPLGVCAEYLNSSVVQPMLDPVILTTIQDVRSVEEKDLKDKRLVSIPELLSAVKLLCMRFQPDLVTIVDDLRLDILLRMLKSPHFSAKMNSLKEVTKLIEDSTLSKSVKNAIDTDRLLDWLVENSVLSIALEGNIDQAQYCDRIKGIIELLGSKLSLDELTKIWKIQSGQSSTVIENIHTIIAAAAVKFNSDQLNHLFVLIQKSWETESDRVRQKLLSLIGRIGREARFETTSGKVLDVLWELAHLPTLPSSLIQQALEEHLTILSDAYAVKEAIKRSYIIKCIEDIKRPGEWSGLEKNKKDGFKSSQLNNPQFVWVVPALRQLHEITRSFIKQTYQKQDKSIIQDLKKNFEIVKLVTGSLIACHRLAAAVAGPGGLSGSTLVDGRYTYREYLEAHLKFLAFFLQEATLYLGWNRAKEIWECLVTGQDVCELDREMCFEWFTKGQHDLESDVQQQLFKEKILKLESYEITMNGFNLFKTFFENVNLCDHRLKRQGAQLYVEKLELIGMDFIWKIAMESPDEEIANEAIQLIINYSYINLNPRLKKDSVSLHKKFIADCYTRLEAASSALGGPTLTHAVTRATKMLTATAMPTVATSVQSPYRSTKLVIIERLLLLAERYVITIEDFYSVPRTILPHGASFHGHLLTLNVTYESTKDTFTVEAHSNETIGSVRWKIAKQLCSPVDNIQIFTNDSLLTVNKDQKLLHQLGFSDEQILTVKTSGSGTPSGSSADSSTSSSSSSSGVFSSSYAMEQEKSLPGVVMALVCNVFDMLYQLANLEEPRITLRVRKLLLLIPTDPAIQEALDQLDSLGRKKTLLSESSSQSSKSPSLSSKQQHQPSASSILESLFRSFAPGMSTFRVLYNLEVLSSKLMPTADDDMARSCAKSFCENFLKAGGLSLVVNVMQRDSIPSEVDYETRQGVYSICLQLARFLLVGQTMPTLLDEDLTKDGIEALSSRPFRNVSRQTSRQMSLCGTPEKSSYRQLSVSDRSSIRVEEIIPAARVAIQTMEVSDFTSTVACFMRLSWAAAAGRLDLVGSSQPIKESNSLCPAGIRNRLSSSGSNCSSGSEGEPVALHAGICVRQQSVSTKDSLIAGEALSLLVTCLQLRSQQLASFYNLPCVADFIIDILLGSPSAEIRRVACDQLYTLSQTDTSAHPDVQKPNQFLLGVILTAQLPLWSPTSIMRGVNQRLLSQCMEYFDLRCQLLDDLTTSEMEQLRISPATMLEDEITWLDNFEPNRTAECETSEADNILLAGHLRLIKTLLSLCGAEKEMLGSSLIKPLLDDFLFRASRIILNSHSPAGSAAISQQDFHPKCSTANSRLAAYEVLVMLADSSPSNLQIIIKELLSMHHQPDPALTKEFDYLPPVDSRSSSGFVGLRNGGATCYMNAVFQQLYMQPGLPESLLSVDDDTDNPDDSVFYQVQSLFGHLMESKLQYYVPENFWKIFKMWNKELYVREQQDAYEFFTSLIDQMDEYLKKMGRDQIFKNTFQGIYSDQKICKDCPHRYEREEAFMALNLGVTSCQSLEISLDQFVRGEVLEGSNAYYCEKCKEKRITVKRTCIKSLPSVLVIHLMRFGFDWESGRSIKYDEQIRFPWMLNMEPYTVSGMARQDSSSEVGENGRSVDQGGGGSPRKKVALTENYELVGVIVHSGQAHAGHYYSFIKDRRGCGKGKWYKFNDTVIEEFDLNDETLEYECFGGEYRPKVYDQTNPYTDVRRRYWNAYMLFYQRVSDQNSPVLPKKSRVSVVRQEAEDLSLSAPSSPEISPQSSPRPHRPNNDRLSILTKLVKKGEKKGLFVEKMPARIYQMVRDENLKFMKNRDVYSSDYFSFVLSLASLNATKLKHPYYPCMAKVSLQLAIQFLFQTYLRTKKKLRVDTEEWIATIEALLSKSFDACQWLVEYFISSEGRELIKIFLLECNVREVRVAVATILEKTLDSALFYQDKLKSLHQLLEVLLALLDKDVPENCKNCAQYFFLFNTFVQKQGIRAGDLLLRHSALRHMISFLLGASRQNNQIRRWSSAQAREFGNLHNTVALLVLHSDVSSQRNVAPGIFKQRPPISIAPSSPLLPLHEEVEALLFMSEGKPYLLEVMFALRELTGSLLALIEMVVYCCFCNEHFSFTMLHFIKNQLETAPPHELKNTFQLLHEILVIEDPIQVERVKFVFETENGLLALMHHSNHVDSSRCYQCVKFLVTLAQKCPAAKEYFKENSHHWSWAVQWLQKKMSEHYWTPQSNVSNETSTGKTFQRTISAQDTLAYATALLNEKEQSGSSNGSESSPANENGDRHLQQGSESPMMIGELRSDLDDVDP
Method in brief: as §1

USP25 = target: T3, USP25 (UniProt Q9UHP3)
T3 sequence (whole entry): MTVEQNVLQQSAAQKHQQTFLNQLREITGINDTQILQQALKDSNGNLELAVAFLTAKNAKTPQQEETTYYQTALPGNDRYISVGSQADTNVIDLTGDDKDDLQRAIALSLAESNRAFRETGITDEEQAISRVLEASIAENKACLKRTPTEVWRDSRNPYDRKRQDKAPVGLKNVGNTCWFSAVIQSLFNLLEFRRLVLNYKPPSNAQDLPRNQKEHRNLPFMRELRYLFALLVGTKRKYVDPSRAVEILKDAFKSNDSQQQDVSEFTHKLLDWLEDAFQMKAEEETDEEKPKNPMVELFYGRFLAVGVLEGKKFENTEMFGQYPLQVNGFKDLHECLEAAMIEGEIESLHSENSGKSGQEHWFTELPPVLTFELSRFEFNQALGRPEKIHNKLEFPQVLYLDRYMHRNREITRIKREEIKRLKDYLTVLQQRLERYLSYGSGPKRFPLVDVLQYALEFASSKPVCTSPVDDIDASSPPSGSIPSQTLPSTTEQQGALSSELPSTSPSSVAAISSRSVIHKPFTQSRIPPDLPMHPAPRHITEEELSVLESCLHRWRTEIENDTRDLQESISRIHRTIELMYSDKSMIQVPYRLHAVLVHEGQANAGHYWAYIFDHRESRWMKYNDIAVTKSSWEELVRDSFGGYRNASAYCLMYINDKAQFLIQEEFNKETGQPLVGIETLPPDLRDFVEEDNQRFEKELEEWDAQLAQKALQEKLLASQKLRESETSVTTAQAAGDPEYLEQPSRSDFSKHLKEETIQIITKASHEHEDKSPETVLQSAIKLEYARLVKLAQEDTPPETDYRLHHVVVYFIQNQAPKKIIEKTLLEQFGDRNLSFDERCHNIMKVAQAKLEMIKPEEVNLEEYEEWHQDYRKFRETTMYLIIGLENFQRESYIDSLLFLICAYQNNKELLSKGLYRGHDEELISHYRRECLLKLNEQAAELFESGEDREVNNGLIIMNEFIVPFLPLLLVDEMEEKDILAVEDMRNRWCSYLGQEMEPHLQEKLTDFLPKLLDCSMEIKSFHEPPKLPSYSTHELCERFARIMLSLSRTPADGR
Method in brief: as §1

USP28 = target: T4, USP28 (UniProt Q96RU2)
T4 sequence (whole entry): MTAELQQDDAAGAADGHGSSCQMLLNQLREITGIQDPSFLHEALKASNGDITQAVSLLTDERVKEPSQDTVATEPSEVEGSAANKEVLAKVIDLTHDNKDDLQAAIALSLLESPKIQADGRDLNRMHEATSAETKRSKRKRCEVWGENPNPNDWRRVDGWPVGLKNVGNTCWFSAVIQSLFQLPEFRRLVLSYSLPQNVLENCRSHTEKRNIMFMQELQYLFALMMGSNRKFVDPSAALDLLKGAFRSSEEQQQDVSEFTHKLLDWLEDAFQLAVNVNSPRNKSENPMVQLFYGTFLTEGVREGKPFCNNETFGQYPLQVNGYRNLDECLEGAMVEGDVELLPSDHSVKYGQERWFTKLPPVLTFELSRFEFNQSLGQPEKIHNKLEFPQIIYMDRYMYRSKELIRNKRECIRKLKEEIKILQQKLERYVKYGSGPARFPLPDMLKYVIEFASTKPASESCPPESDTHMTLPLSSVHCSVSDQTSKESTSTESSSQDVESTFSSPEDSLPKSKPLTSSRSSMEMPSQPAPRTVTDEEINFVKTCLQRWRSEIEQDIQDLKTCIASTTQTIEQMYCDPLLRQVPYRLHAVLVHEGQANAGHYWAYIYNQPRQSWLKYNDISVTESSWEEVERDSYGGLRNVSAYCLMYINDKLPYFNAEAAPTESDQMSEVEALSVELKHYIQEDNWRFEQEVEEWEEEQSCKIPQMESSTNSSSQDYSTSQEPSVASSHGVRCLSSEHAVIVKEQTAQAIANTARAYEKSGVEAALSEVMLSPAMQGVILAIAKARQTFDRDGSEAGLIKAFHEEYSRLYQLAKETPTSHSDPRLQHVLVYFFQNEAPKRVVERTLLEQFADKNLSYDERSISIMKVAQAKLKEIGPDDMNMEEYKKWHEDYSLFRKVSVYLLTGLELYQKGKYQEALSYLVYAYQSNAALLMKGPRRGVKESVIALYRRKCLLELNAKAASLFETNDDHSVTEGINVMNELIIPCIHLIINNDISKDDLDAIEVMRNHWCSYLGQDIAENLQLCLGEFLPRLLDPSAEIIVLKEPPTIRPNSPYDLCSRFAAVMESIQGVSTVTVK
Method in brief: as §1

Measured: log2 ratio of Biotin-Ahx-Ub-VS probe labelling

COCC1C=CCCN1C(=O)CCl (stereo not given)
inactive: USP19 -0.24 | USP22 -0.0428 | USP24 -0.137 | USP25 -0.32 | USP28 -0.342
